Assay results from PubChem BioAssay AID1159580 (chemical genetic matrix, 2015).
In all, about 5,500 compounds went through this assay and about 2,000 (36%) were called active. Another 18% or so got no clear call; they are omitted. No stated cut-off is given here; in the data, active means normalized growth mostly below about 0.91 (no sharp cut-off); inconclusive means no clear call, values can overlap the other calls; inactive means mostly above about 0.92. The list shows a part of the results.

Experiment: chemical genetic growth profiling, strain panel (AID 1159580);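 further: tested at 20 µM; growth read once vehicle control cultures reached saturation at 30 °C; 1 = growth at the plate median or of vehicle wells; lower values mean less growth of the strain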
Conditions: growth OD

Measured: normalized growth

NC(=O)c1ncn([C@@H]2O[C@H](CO)[C@@H](O)[C@H]2O)n1
inactive: S. cerevisiae deletion strains, locus YJR075W, strain HOC1, active compounds read low 0.989 | S. cerevisiae deletion strains, locus YKL009W, strain mrt4, active compounds read low 0.992 | S. cerevisiae deletion strains, locus YKL068W, active compounds read low 0.981 | S. cerevisiae deletion strains, locus YKL085W, strain MDH1 (second series), active compounds read low 1 | S. cerevisiae deletion strains, locus YKL085W, strain MDH1, active compounds read low 1 | S. cerevisiae deletion strains, locus YKL160W, strain elf1, active compounds read low 0.984 | S. cerevisiae deletion strains, locus YKL190W, strain CNB1, active compounds read low 0.988 | S. cerevisiae deletion strains, locus YKR001C, strain vps1, active compounds read low 0.984 | S. cerevisiae deletion strains, locus YKR026C, strain gcn3, active compounds read low 0.984 | S. cerevisiae deletion strains, locus YKR091W, strain srl3, active compounds read low 0.982 | S. cerevisiae deletion strains, locus YLL001W, strain dnm1, active compounds read low 0.984 | S. cerevisiae deletion strains, locus YLL026W, active compounds read low 0.984 | S. cerevisiae deletion strains, locus YLL041C, strain sdh2, active compounds read low 0.983 | S. cerevisiae deletion strains, locus YLR027C, strain aat2, active compounds read low 0.983 | S. cerevisiae deletion strains, locus YLR039C, strain RIC1, active compounds read low 1.01 | S. cerevisiae deletion strains, locus YLR058C, strain SHM2, active compounds read low 0.999 | S. cerevisiae deletion strains, locus YLR102C, strain apc9, active compounds read low 0.998 | S. cerevisiae deletion strains, locus YLR113W, strain HOG1, active compounds read low 0.977 | S. cerevisiae deletion strains, locus YLR221C, strain rsa3, active compounds read low 0.982 | S. cerevisiae deletion strains, locus YLR258W, strain gsy2, active compounds read low 0.98 | S. cerevisiae deletion strains, locus YLR262C, strain YPT6 (second series), active compounds read low 0.987 | S. cerevisiae deletion strains, locus YLR262C, strain YPT6, active compounds read low 0.977 | S. cerevisiae deletion strains, locus YLR268W, strain sec22, active compounds read low 0.987 | S. cerevisiae deletion strains, locus YLR320W, strain mms22, active compounds read low 0.993 | S. cerevisiae deletion strains, locus YLR330W, strain CHS5, active compounds read low 0.989 | S. cerevisiae deletion strains, locus YLR342W, strain FKS1 (second series), active compounds read low 0.991 | S. cerevisiae deletion strains, locus YLR342W, strain FKS1, active compounds read low 0.985 | S. cerevisiae deletion strains, locus YLR357W, strain rsc2, active compounds read low 0.995 | S. cerevisiae deletion strains, locus YLR370C, strain arc18, active compounds read low 0.984 | S. cerevisiae deletion strains, locus YLR371W, strain rom2, active compounds read low 0.985 | S. cerevisiae deletion strains, locus YLR384C, strain iki3, active compounds read low 0.979 | S. cerevisiae deletion strains, locus YLR418C, strain cdc73, active compounds read low 1.03 | S. cerevisiae deletion strains, locus YML016C, strain PPZ1, active compounds read low 1 | S. cerevisiae deletion strains, locus YML032C, strain rad52, active compounds read low 0.988 | S. cerevisiae deletion strains, locus YML120C, strain ndi1, active compounds read low 0.99 | S. cerevisiae deletion strains, locus YML124C, strain tub3, active compounds read low 0.985 | S. cerevisiae deletion strains, locus YMR058W, strain fet3, active compounds read low 0.998 | S. cerevisiae deletion strains, locus YMR078C, strain ctf18, active compounds read low 0.979 | S. cerevisiae deletion strains, locus YMR125W, strain sto1, active compounds read low 0.991 | S. cerevisiae deletion strains, locus YMR129W, active compounds read low 0.997 | S. cerevisiae deletion strains, locus YMR205C, strain PFK2, active compounds read low 0.996 | S. cerevisiae deletion strains, locus YMR223W, strain ubp8, active compounds read low 0.989 | S. cerevisiae deletion strains, locus YMR231W, strain pep5, active compounds read low 0.974 | S. cerevisiae deletion strains, locus YMR263W, strain SAP30, active compounds read low 0.986 | S. cerevisiae deletion strains, locus YMR307W, strain GAS1, active compounds read low 1 | S. cerevisiae deletion strains, locus YNL067W, strain RPL9B, active compounds read low 1 | S. cerevisiae deletion strains, locus YNL071W, strain lat1, active compounds read low 0.988 | S. cerevisiae deletion strains, locus YNL128W, strain TEP1, active compounds read low 1 | S. cerevisiae deletion strains, locus YNL153C, strain GIM3, active compounds read low 1 | S. cerevisiae deletion strains, locus YNL183C, strain NPR1, active compounds read low 0.933 | S. cerevisiae deletion strains, locus YNL209W, strain ssb2, active compounds read low 1 | S. cerevisiae deletion strains, locus YNL233W, strain BNI4, active compounds read low 1.01 | S. cerevisiae deletion strains, locus YNL248C, strain rpa49, active compounds read low 0.986 | S. cerevisiae deletion strains, locus YNL250W, strain rad50, active compounds read low 0.989 | S. cerevisiae deletion strains, locus YNL271C, strain bni1, active compounds read low 0.994 | S. cerevisiae deletion strains, locus YNL298W, strain CLA4, active compounds read low 0.97 | S. cerevisiae deletion strains, locus YNL307C, strain MCK1, active compounds read low 1 | S. cerevisiae deletion strains, locus YNL322C, strain KRE1 (second series), active compounds read low 0.979 | S. cerevisiae deletion strains, locus YNL322C, strain KRE1, active compounds read low 1 | S. cerevisiae deletion strains, locus YNR049C, strain mso1, active compounds read low 0.986 | S. cerevisiae deletion strains, locus YNR052C, strain pop2, active compounds read low 0.977 | S. cerevisiae deletion strains, locus YOL006C, strain TOP1, active compounds read low 1.05 | S. cerevisiae deletion strains, locus YOL012C, strain htz1 1.07 | S. cerevisiae deletion strains, locus YOL147C, strain pex11, active compounds read low 0.981 | S. cerevisiae deletion strains, locus YOR001W, strain rrp6, active compounds read low 0.982 | S. cerevisiae deletion strains, locus YOR061W, strain CKA2, active compounds read low 0.998 | S. cerevisiae deletion strains, locus YOR069W, strain VPS5, active compounds read low 1 | S. cerevisiae deletion strains, locus YOR070C, strain gyp1, active compounds read low 0.98 | S. cerevisiae deletion strains, locus YOR080W, strain dia2, active compounds read low 0.979 | S. cerevisiae deletion strains, locus YOR083W, strain WHI5, active compounds read low 0.986 | S. cerevisiae deletion strains, locus YOR106W, strain vam3, active compounds read low 0.989 | S. cerevisiae deletion strains, locus YOR136W, strain idh2, active compounds read low 0.984 | S. cerevisiae deletion strains, locus YOR144C, strain elg1, active compounds read low 0.985 | S. cerevisiae deletion strains, locus YOR184W, strain ser1, active compounds read low 0.992 | S. cerevisiae deletion strains, locus YOR231W, strain MKK1, active compounds read low 0.975 | S. cerevisiae deletion strains, locus YOR265W, strain rbl2, active compounds read low 0.972 | S. cerevisiae deletion strains, locus YOR270C, strain vph1, active compounds read low 1.02 | S. cerevisiae deletion strains, locus YOR290C, strain snf2, active compounds read low 0.976 | S. cerevisiae deletion strains, locus YOR316C, strain cot1, active compounds read low 0.99 | S. cerevisiae deletion strains, locus YPL051W, strain arl3, active compounds read low 0.98 | S. cerevisiae deletion strains, locus YPL055C, strain LGE1, active compounds read low 0.951 | S. cerevisiae deletion strains, locus YPL078C, strain atp4, active compounds read low 0.992 | S. cerevisiae deletion strains, locus YPL106C, strain sse1, active compounds read low 0.939 | S. cerevisiae deletion strains, locus YPL240C, strain hsp82, active compounds read low 0.992 | S. cerevisiae deletion strains, locus YPL241C, strain CIN2, active compounds read low 0.985 | S. cerevisiae deletion strains, locus YPL256C, strain CLN2, active compounds read low 0.981 | S. cerevisiae deletion strains, locus YPR119W, strain clb2, active compounds read low 0.985 | S. cerevisiae deletion strains, locus YPR141C, strain kar3, active compounds read low 0.989 | S. cerevisiae deletion strains, locus YPR163C, strain tif3, active compounds read low 0.978 | S. cerevisiae deletion strains, locus YPR167C, strain met16, active compounds read low 0.995 | S. cerevisiae deletion strains, strain wtn01, active compounds read low 0.983 | S. cerevisiae strains, strain wild type, active compounds read low 0.996
